Shown is part of a subset that was picked to be rich in hits.
KDM5B inh: Primary screen for KDM5B Histone Demethylases FDH-coupled qHTS | 2.6% of 220,000 active | KDM5B demethylase, FDH-coupled NADH fluorescence (FDH is formaldehyde dehydrogenase) | Potency, µM (top dose mostly 57.7 µM), usual class: inhibitors; active = well fitted inhibition curve with a large enough effect; also: 0% is about no effect; nearly all actives have a fitted effect of over 70% in size
Target sequence (Q9UGL1 whole entry, looked up): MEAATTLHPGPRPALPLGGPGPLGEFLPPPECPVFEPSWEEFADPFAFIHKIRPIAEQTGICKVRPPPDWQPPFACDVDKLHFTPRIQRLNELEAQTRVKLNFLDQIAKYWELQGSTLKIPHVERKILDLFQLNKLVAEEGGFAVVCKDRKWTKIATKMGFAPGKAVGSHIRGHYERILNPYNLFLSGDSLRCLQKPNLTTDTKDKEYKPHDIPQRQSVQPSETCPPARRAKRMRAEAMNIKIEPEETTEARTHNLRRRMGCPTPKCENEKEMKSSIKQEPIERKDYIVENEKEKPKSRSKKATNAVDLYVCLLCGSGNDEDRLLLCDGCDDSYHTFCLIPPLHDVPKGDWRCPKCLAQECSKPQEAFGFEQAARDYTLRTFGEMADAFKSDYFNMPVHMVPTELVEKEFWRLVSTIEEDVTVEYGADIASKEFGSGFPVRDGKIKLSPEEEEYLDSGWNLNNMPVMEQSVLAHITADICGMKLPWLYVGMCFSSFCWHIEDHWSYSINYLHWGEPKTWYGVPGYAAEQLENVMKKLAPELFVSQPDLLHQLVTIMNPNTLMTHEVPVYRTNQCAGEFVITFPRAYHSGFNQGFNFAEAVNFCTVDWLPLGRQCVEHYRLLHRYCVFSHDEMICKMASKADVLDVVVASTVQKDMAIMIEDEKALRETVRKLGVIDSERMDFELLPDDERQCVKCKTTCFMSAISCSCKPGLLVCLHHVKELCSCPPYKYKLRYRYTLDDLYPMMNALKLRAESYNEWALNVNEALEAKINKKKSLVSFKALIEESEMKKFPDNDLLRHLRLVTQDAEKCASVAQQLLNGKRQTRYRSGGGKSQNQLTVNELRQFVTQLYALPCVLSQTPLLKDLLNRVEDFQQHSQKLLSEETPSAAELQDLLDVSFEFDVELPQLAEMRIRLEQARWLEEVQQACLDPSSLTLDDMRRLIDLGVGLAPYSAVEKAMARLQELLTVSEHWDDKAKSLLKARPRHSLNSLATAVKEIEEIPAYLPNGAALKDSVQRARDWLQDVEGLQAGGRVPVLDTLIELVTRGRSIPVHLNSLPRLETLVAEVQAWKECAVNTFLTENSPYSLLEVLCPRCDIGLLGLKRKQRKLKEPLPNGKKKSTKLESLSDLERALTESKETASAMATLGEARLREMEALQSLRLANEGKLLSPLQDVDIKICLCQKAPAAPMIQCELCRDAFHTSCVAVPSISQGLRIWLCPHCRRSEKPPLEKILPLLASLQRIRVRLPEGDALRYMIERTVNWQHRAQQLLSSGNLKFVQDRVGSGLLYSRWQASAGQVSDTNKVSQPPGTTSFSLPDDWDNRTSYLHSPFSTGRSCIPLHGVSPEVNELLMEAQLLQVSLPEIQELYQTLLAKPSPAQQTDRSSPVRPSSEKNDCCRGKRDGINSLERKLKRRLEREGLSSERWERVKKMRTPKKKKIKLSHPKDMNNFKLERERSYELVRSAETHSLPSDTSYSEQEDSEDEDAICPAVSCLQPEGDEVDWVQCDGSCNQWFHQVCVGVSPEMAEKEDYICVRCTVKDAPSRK
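Compound dilutions met 200 nM (final) KDM5BΔAP for 10 min at room temperature before substrate addition. The substrate mix held 12.5 µM H3K4me3 with cofactors 25 µM α-ketoglutarate and 50 µM Fe²⁺. NADH signal gain over 30 min defined activity.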
* marks the source's active call; other numbers are inactive results. Potency is read from the fitted curve at half-maximal effect.

What do the screens show for `CC(C)CNC(=O)C(NC(=O)CC(C)C)C1CCN(C(=O)c2ccccc2)CC1` (centres undefined)?
KDM5B inh: inactive

How did NC(=O)NC(=O)CN1CCCC(c2nc3ccccc3o2)C1 (centres undefined) do in these assays?
KDM5B inh: inactive

What do the screens show for `COc1ccc(/C=C/c2nc3ccccc3[nH]c2=O)cc1`?
KDM5B inh: inactive

Results for CN(C)CCN(C)[C@H]1[C@@H]2OC[C@@H](O2)[C@@H](NCc2cnc3ccccc3c2)[C@@H]1O ?
KDM5B inh: inactive

How did O=C(NC1CCCCC1)c1ccc(N2CC3CC(C2)[C@H]2CCCC(=O)N2C3)nc1 (some centres undefined) do in these assays?
KDM5B inh: inactive

How did COc1cc(-c2nc(-c3c(C)noc3C)cc3cc(CN(C)C)oc23)ccn1 do in these assays?
KDM5B inh: 35.5µM*

What do the screens show for `c1ccc(-c2cc(NCCCOc3cccnc3)n3nccc3n2)cc1`?
KDM5B inh: 22.4µM*

Results for CCN(CC)c1nc2c(c(=O)n(Cc3ccccc3)c(=O)n2C)n1Cc1ccccc1 ?
KDM5B inh: inactive

How did COc1ncccc1CNC(=O)Cc1ccccc1Cl do in these assays?
KDM5B inh: inactive

Results for Cc1noc(-c2ccc3c(c2)OCO3)c1C(=O)NCCCCc1ccccc1 ?
KDM5B inh: 28.2µM*

Results for Cc1ccc(CN2C[C@H]3CN(Cc4ccc(OC(F)(F)F)cc4)CCN3C2=O)cc1 ?
KDM5B inh: inactive

Results for Cn1ncc(N2CCC(NC(=O)CC3CCCCC3)CC2)cc1=O ?
KDM5B inh: inactive

How did O=C(NNC(=O)C1CCCCC1)c1ccccc1F do in these assays?
KDM5B inh: inactive

How did COCCOc1ccc2c(n1)CCN(C(=O)c1ccsc1)C2 do in these assays?
KDM5B inh: inactive

Results for O=C(NCCc1nc(Cc2ccccc2)no1)C1CNCCO1 (centres undefined) ?
KDM5B inh: inactive

How did CC(Sc1nnc(N2CCOCC2)n1-c1cccc(F)c1)c1nc2ccccc2c(=O)[nH]1 (centres undefined) do in these assays?
KDM5B inh: inactive

What do the screens show for `Fc1ccc(-c2noc(-c3nnn4c3COC(c3ccc(Cl)cc3)C4)n2)cc1F` (centres undefined)?
KDM5B inh: inactive

How did CC(NC(=O)c1ccc(-c2nnc3ccc(NC(=O)C4CCC4)cn23)cc1)c1cccs1 (centres undefined) do in these assays?
KDM5B inh: 28.2µM*

How did Cc1noc(C)c1-c1ccc2c(n1)CN(Cc1ccc(F)cc1)C(=O)CO2 do in these assays?
KDM5B inh: inactive

What do the screens show for `N#Cc1cccc(NC(=O)N2CCN(c3ncccc3Cl)CC2)c1`?
KDM5B inh: inactive

Results for O=c1[nH]c(N2CCOCC2)nc2c1CCN(Cc1ccccc1F)CC2 ?
KDM5B inh: inactive

Results for CCn1nccc1C(=O)N1CCN(Cc2ccc(=O)n(C)c2)CC1 ?
KDM5B inh: inactive

How did Cc1ccc(S(=O)(=O)Nc2ccc(C)n(CC(=O)Nc3ccccc3)c2=O)cc1 do in these assays?
KDM5B inh: inactive

Results for COc1ccc2nc([C@H]3CCN(C4CCCCC4)C3)[nH]c2c1 ?
KDM5B inh: 28.2µM*

What do the screens show for `CN1CCc2c([nH]c3ccccc23)C12CCN(S(=O)(=O)c1cccnc1)CC2`?
KDM5B inh: inactive

How did Cc1ccccc1OCC(=O)N1CCC(NC(=O)c2ccccc2)CC1 do in these assays?
KDM5B inh: inactive

What do the screens show for `CC(C)NC(=O)NC(=O)CSc1nnc(-c2ccccc2)c(-c2ccccc2)n1`?
KDM5B inh: inactive

How did Cc1nc(COc2ccc(C(=O)Nc3ccccc3N3CCOCC3)cc2)cs1 do in these assays?
KDM5B inh: inactive

What do the screens show for `CC(=O)Nc1cccc(-c2cnc3[nH]cc(CC(=O)N4CCOCC4)c3c2)c1`?
KDM5B inh: 31.6µM*

Results for COC(=O)c1c(C)[nH]c(C(=O)CSc2nnc(C)s2)c1C ?
KDM5B inh: inactive

How did COc1ccc(C(=O)N2CCCCCCNC(=O)[C@@H]3CCC[C@@H]32)cc1 do in these assays?
KDM5B inh: inactive

What do the screens show for `N#CCCCCOc1ccc(-c2ccccc2)cc1`?
KDM5B inh: inactive

How did O=C(Cc1ccc2c(c1)CCCC2)NC1CCc2ccccc21 (centres undefined) do in these assays?
KDM5B inh: inactive

How did COCc1nc(C2CCCN(C(=O)NCCC(C)C)C2)no1 (centres undefined) do in these assays?
KDM5B inh: inactive

Results for CCOC(=O)c1c(C)[nH]c(C(=O)C(C)Nc2cc(OC)ccc2OC)c1C (centres undefined) ?
KDM5B inh: inactive

What do the screens show for `COc1ccc(-c2cc3c(=O)n(CCNC(=O)c4cccc(N(C)C)c4)ccn3n2)cc1`?
KDM5B inh: 35.5µM*

What do the screens show for `O=C(O)Cn1cc(C(C(=O)O)N2CCN(c3ccccc3)CC2)c2ccccc21` (centres undefined)?
KDM5B inh: inactive

How did COC(=O)C1=C(C)Nc2nc3ccccc3n2C1c1ccc(O)c(OC)c1 (centres undefined) do in these assays?
KDM5B inh: inactive

Results for COc1ccc(-c2noc([C@@H]3CCCN3C(=O)Cc3ccc(C)cc3)n2)cc1 ?
KDM5B inh: inactive

Results for CCNc1nccc(N2CCC(CC(=O)NCCCOC)CC2)n1 ?
KDM5B inh: inactive

How did O=C(c1ccncc1)N1CCN(C2CCNCC2)C(=O)C1 do in these assays?
KDM5B inh: inactive

What do the screens show for `COC(=O)c1ccc(CNCc2ccccc2)o1`?
KDM5B inh: inactive

Results for CC(C)NC(=O)c1cc(-c2ccccc2F)cc2c1OCCN2Cc1cccnc1 ?
KDM5B inh: 22.4µM*

Results for COc1cc(F)cc(-c2ncc3c(n2)OCCN(C)C3=O)c1 ?
KDM5B inh: 35.5µM*

Results for CC(=O)Nc1ccc(CC(=O)N2CCC(C)(c3noc(C)n3)CC2)cc1 ?
KDM5B inh: inactive

How did CN1CC2(CCCN(CC3CC3)C2)c2cc(C(=O)NCCc3ccccc3)ccc21 (centres undefined) do in these assays?
KDM5B inh: 35.5µM*

Results for CC(=O)N1CCN(C(=O)Cn2ccc3cc(OCc4ccccc4)ccc32)CC1 ?
KDM5B inh: inactive

What do the screens show for `O=C(NCc1ccccc1)NCC1Cn2cccc2C(=O)N1Cc1ccccc1` (centres undefined)?
KDM5B inh: inactive

Results for COc1cc(-c2cc3c(nc2-c2ccccc2)nc(C(=O)NCCN(C)C)n3C)ccn1 ?
KDM5B inh: inactive

What do the screens show for `Cc1ccc(CN2CC[C@H](c3nc4ccc(C(F)(F)F)cc4[nH]3)C2)cc1`?
KDM5B inh: inactive

What do the screens show for `CCC(=O)N1CC(n2cc(C(=O)NCC3CC3)nn2)C1`?
KDM5B inh: inactive

Results for COc1ccc(C(=O)NCc2nnc3c(-c4nc(C(C)C)no4)cccn23)cc1F ?
KDM5B inh: 31.6µM*

How did O=c1[nH]c2ccc(Br)cc2c(-c2ccccc2)c1CN1CCCCC1 do in these assays?
KDM5B inh: inactive

What do the screens show for `CN(C(=O)Cc1ccccn1)C1CCc2ccccc21` (centres undefined)?
KDM5B inh: inactive

What do the screens show for `COc1ccc(CCC(=O)N2Cc3ccccc3OC3(CCN(C)CC3)C2)cc1`?
KDM5B inh: inactive

How did O=C(Cc1ccccc1Cl)N1CCC(Cc2nc(-c3ccc(F)cc3)no2)CC1 do in these assays?
KDM5B inh: inactive

How did COc1ccc(NC(=O)C(C)Sc2ncnc3c2sc2nc4c(cc23)COC(C)(C)C4)cc1 (centres undefined) do in these assays?
KDM5B inh: inactive

How did CCOc1ccc(C2NC(=O)N(Cc3noc(C4CCCCC4)n3)C3=C2C(=O)OC3)cc1 (centres undefined) do in these assays?
KDM5B inh: inactive

What do the screens show for `COc1c(F)cccc1C(=O)N1CCc2onc(-c3ccccc3F)c2C1`?
KDM5B inh: inactive
